Assay results from PubChem BioAssay (EPA / NIEHS).
“And” between values parts separate entries of the source, which are not always exact repeats. Equal entries are not always repeated. A structure can be active in one record and inactive in another. The source made the active and inactive calls. Rule for the calls: active = hit-call score of the fitted dose curve at least 0.9, where 1 is the maximum; inactive = score below 0.9.

What follows are compounds tested on Intercellular Adhesion Molecule 1 (ICAM1), ICAM1 (gene 3383) (assay: BSK_BF4T_ICAM1: BioMAP Diversity Plus: BF4T Assay for Intercellular Adhesion Molecule 1 (ICAM1) Biomarker Activity (AID 2284260)). Conditions: primary human bronchial epithelial cells with fibroblasts.
Method in brief: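 ICAM-1 levels measured by ELISA after 24 h chemical treatment of bronchial epithelial cell/dermal fibroblast co-cultures, read against DMSO baseline. Overt cytotoxicity checked in parallel cultures by sulforhodamine B staining.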
For `O=C(O)C(F)(F)C(F)(F)C(F)(F)C(F)(F)C(F)(F)C(F)(F)C(F)(F)C(F)(F)C(F)(F)C(F)(F)C(F)(F)C(F)(F)F`, the outcome was “inactive”. In the case of `FC1CC(F)(F)C(F)(F)C1(F)F` (configuration not stated), the outcome is reported as “inactive”. `O=C(O)C(F)(F)C(F)(F)C(F)F` was tested, and the outcome was “inactive”. `O=C(O)C(F)(F)C(F)(F)OC(F)(F)F` was tested, and the outcome was “inactive”. With `O=C(O)C(F)(F)C(F)(F)C(F)(F)C(F)(F)C(F)(F)C(F)(F)C(F)(F)C(F)(F)C(F)(F)C(F)F` the AC50 was 25.6 µM (active) and 17.8 µM (active). `OCCCC(F)(F)C(F)(F)C(F)(F)C(F)(F)C(F)(F)C(F)(F)C(F)(F)F` was tested, and the AC50 was 23.7 µM (active) and 34 µM (active). With `NC(=O)C(F)(F)C(F)(F)C(F)(F)C(F)(F)F` the outcome was “inactive”. `Cc1ccc(S(=O)(=O)OCC(F)(F)C(F)(F)C(F)(F)C(F)(F)C(F)(F)C(F)F)cc1` was tested, and the outcome was “inactive”. For `FC(F)(F)C(F)(F)C(F)(F)N(C(F)(F)C(F)(F)C(F)(F)F)C(F)(F)C(F)(F)C(F)(F)F`, the outcome was “inactive”. For `FC(F)(F)C(F)(F)C(F)(F)C(F)(F)C(F)(F)C(F)(F)C(F)(F)I`, the outcome was “inactive”. In the case of `O=C(O)C(F)(F)C(F)(F)C(F)(F)C(F)(F)C(F)(F)C(F)(F)C(F)(F)C(F)(F)C(F)(F)C(F)(F)C(F)(F)C(F)(F)C(F)(F)F`, the outcome is reported as “inactive”. `CCO[Si](CCC(F)(F)C(F)(F)C(F)(F)C(F)(F)C(F)(F)C(F)(F)F)(OCC)OCC` was tested, and the outcome was “inactive”. For `OCC(F)(F)C(F)(F)C(F)(F)C(F)F`, the outcome was “inactive”. `OCCCC(F)(F)C(F)(F)C(F)(F)F` was tested, and the outcome was “inactive”. In the case of `FC(F)(Br)C(F)(F)C(F)(F)C(F)(F)C(F)(F)C(F)(F)Br`, the outcome is reported as “inactive”. For `COC(=O)CCC(F)(F)C(F)(F)C(F)(F)C(F)(F)F`, the outcome was “inactive”. With `FC(F)(I)C(F)(F)C(F)(F)C(F)(F)I` the AC50 was 45.7 µM (active) and 47.8 µM (active) and 51.6 µM (active). In the case of `C=C(C)C(=O)OCC(F)(F)C(F)(F)C(F)(F)F`, the outcome is reported as “inactive”. `O=C(O)C(F)(F)C(F)(F)F` was tested, and the outcome was “inactive”. In the case of `N=C(N)C(F)(F)C(F)(F)C(F)(F)C(F)(F)C(F)(F)C(F)(F)C(F)(F)F`, the outcome is reported as “inactive”. `FC(F)(F)C(F)(F)C(F)(F)C(F)(F)C(F)(F)C(F)(F)C(F)(F)C(F)(F)CCS` was tested, and the outcome was “inactive”. For `O=C(O)C=C(C(F)(F)F)C(F)(F)F`, the outcome was “inactive”. `FC(F)(F)C(F)(F)C(F)(F)CI` was tested, and the outcome was “inactive”. In the case of `CC(C)(C)C(=O)CC(=O)C(F)(F)C(F)(F)C(F)(F)F`, the outcome is reported as “inactive”. In the case of `FC(F)(F)C(F)(F)C(F)(F)C(F)(F)C(F)(F)C(F)(F)C(F)(F)Br`, the outcome is reported as “inactive”. `FC(F)(F)C(F)(F)C(F)(F)C(F)(F)C(F)(F)CCI` was tested, and the outcome was “inactive”. In the case of `O=C(O)C(F)(F)C(F)(F)C(F)(F)C(F)(F)C(F)(F)C(F)(F)C(F)(F)C(F)(F)Cl`, the AC50 is reported as 41.4 µM (active) and 40 µM (active). With `O=P(O)(O)OCCC(F)(F)C(F)(F)C(F)(F)C(F)(F)C(F)(F)C(F)(F)F` the outcome was “inactive”. For `FC(F)(F)C(F)(F)C(F)(F)C(F)(F)C(F)(F)C(F)(F)CCS`, the outcome was “inactive”. `FC(F)(F)C(F)(F)C(F)(F)C(F)(F)CCI` was tested, and the outcome was “inactive”. In the case of `C=CC(F)(F)C(F)(F)C(F)(F)C(F)(F)C(F)(F)C(F)(F)C(F)(F)C(F)(F)C=C`, the outcome is reported as “inactive”. `CCCCCCCCC(F)(F)C(F)(F)C(F)(F)C(F)(F)C(F)(F)C(F)(F)F` was tested, and the outcome was “inactive”. In the case of `C=C(C)C(=O)OCC(F)(F)C(F)(F)C(F)(F)C(F)(F)C(F)(F)C(F)(F)C(F)(F)F`, the outcome is reported as “inactive”. `O=C(Cl)C(F)(F)C(F)(F)C(F)(F)C(F)(F)C(F)(F)C(F)(F)C(F)(F)C(F)(F)F` was tested, and the outcome was “inactive”. For `OCC(F)(F)C(F)(F)C(F)(F)F`, the outcome was “inactive”.

What follows are compounds tested on Interleukin-8 (IL8), CXCL8 (gene 3576) (assay: BSK_MyoF_IL8: BioMAP Diversity Plus: MyoF Assay for Interleukin-8 (IL8) Biomarker Activity (AID 2284261)). Conditions: primary human lung fibroblasts.
Method in brief: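 IL-8 quantified by ELISA after 24 h compound exposure of primary human lung fibroblasts. SRB staining of parallel cultures flagged cytotoxicity; DMSO served as baseline.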
In the case of `O=C(O)C(F)(F)C(F)(F)C(F)(F)C(F)(F)C(F)(F)C(F)(F)C(F)(F)C(F)(F)C(F)(F)C(F)(F)C(F)(F)C(F)(F)F`, the outcome is reported as “inactive”. In the case of `FC1CC(F)(F)C(F)(F)C1(F)F` (configuration not stated), the outcome is reported as “inactive”. `O=C(O)C(F)(F)C(F)(F)C(F)F` was tested, and the outcome was “inactive”. With `O=C(O)C(F)(F)C(F)(F)OC(F)(F)F` the outcome was “inactive”. `O=C(O)C(F)(F)C(F)(F)C(F)(F)C(F)(F)C(F)(F)C(F)(F)C(F)(F)C(F)(F)C(F)(F)C(F)F` was tested, and the outcome was “inactive”. `OCCCC(F)(F)C(F)(F)C(F)(F)C(F)(F)C(F)(F)C(F)(F)C(F)(F)F` was tested, and the AC50 was 58.5 µM (active) and the outcome was “inactive”. With `NC(=O)C(F)(F)C(F)(F)C(F)(F)C(F)(F)F` the outcome was “inactive”. With `Cc1ccc(S(=O)(=O)OCC(F)(F)C(F)(F)C(F)(F)C(F)(F)C(F)(F)C(F)F)cc1` the outcome was “inactive”. For `FC(F)(F)C(F)(F)C(F)(F)N(C(F)(F)C(F)(F)C(F)(F)F)C(F)(F)C(F)(F)C(F)(F)F`, the outcome was “inactive”. For `FC(F)(F)C(F)(F)C(F)(F)C(F)(F)C(F)(F)C(F)(F)C(F)(F)I`, the outcome was “inactive”. For `O=C(O)C(F)(F)C(F)(F)C(F)(F)C(F)(F)C(F)(F)C(F)(F)C(F)(F)C(F)(F)C(F)(F)C(F)(F)C(F)(F)C(F)(F)C(F)(F)F`, the outcome was “inactive”. `CCO[Si](CCC(F)(F)C(F)(F)C(F)(F)C(F)(F)C(F)(F)C(F)(F)F)(OCC)OCC` was tested, and the outcome was “inactive”. In the case of `OCC(F)(F)C(F)(F)C(F)(F)C(F)F`, the outcome is reported as “inactive”. For `OCCCC(F)(F)C(F)(F)C(F)(F)F`, the outcome was “inactive”. `FC(F)(Br)C(F)(F)C(F)(F)C(F)(F)C(F)(F)C(F)(F)Br` was tested, and the outcome was “inactive”. `COC(=O)CCC(F)(F)C(F)(F)C(F)(F)C(F)(F)F` was tested, and the outcome was “inactive”. For `FC(F)(I)C(F)(F)C(F)(F)C(F)(F)I`, the AC50 was 57.5 µM (active) and 48 µM (active) and 48.5 µM (active). In the case of `C=C(C)C(=O)OCC(F)(F)C(F)(F)C(F)(F)F`, the outcome is reported as “inactive”. In the case of `O=C(O)C(F)(F)C(F)(F)F`, the outcome is reported as “inactive”. `N=C(N)C(F)(F)C(F)(F)C(F)(F)C(F)(F)C(F)(F)C(F)(F)C(F)(F)F` was tested, and the outcome was “inactive”. With `FC(F)(F)C(F)(F)C(F)(F)C(F)(F)C(F)(F)C(F)(F)C(F)(F)C(F)(F)CCS` the outcome was “inactive”. In the case of `O=C(O)C=C(C(F)(F)F)C(F)(F)F`, the outcome is reported as “inactive”. In the case of `FC(F)(F)C(F)(F)C(F)(F)CI`, the outcome is reported as “inactive”. `CC(C)(C)C(=O)CC(=O)C(F)(F)C(F)(F)C(F)(F)F` was tested, and the outcome was “inactive”. In the case of `FC(F)(F)C(F)(F)C(F)(F)C(F)(F)C(F)(F)C(F)(F)C(F)(F)Br`, the outcome is reported as “inactive”. `FC(F)(F)C(F)(F)C(F)(F)C(F)(F)C(F)(F)CCI` was tested, and the outcome was “inactive”. With `O=C(O)C(F)(F)C(F)(F)C(F)(F)C(F)(F)C(F)(F)C(F)(F)C(F)(F)C(F)(F)Cl` the outcome was “inactive”. With `O=P(O)(O)OCCC(F)(F)C(F)(F)C(F)(F)C(F)(F)C(F)(F)C(F)(F)F` the outcome was “inactive”. In the case of `FC(F)(F)C(F)(F)C(F)(F)C(F)(F)C(F)(F)C(F)(F)CCS`, the outcome is reported as “inactive”. For `FC(F)(F)C(F)(F)C(F)(F)C(F)(F)CCI`, the AC50 was 5.95 µM (active) and the outcome was “inactive”. With `C=CC(F)(F)C(F)(F)C(F)(F)C(F)(F)C(F)(F)C(F)(F)C(F)(F)C(F)(F)C=C` the outcome was “inactive”. With `CCCCCCCCC(F)(F)C(F)(F)C(F)(F)C(F)(F)C(F)(F)C(F)(F)F` the outcome was “inactive”. `C=C(C)C(=O)OCC(F)(F)C(F)(F)C(F)(F)C(F)(F)C(F)(F)C(F)(F)C(F)(F)F` was tested, and the outcome was “inactive”. In the case of `O=C(Cl)C(F)(F)C(F)(F)C(F)(F)C(F)(F)C(F)(F)C(F)(F)C(F)(F)C(F)(F)F`, the outcome is reported as “inactive”. For `OCC(F)(F)C(F)(F)C(F)(F)F`, the outcome was “inactive”.
